We go through 59 compounds from PubChem BioAssay AID588689 (Southern Research Specialized Biocontainment Screening …, 2011).

Usually inhibition stands for the drop in the measured response relative to a control, in per cent.

The target of the experiment is Genome polyprotein (Dengue virus type 2 (strain 16681-PDK53)) (UniProt P29991). Kind of experiment: Dengue-2 NS5 methyltransferase inhibitors, primary screen, biochemical, confirmation dose response (AID 588689). Conditions: Dengue-2 NS5 methyltransferase capping enzyme assay, at 25 µM, stronger effect = higher value.

In all, about 340,000 compounds went through this assay and about 1,000 (0.29%) were called active. Cut-off read from the data, not from the text of the source: inconclusive = inhibition above about 29% without an active follow-up result; inactive = below that. Only a sample is shown. Measured potencies and affinities stand elsewhere.

Sequence of Genome polyprotein (Dengue virus type 2 (strain 16681-PDK53)) (P29991 whole entry, looked up): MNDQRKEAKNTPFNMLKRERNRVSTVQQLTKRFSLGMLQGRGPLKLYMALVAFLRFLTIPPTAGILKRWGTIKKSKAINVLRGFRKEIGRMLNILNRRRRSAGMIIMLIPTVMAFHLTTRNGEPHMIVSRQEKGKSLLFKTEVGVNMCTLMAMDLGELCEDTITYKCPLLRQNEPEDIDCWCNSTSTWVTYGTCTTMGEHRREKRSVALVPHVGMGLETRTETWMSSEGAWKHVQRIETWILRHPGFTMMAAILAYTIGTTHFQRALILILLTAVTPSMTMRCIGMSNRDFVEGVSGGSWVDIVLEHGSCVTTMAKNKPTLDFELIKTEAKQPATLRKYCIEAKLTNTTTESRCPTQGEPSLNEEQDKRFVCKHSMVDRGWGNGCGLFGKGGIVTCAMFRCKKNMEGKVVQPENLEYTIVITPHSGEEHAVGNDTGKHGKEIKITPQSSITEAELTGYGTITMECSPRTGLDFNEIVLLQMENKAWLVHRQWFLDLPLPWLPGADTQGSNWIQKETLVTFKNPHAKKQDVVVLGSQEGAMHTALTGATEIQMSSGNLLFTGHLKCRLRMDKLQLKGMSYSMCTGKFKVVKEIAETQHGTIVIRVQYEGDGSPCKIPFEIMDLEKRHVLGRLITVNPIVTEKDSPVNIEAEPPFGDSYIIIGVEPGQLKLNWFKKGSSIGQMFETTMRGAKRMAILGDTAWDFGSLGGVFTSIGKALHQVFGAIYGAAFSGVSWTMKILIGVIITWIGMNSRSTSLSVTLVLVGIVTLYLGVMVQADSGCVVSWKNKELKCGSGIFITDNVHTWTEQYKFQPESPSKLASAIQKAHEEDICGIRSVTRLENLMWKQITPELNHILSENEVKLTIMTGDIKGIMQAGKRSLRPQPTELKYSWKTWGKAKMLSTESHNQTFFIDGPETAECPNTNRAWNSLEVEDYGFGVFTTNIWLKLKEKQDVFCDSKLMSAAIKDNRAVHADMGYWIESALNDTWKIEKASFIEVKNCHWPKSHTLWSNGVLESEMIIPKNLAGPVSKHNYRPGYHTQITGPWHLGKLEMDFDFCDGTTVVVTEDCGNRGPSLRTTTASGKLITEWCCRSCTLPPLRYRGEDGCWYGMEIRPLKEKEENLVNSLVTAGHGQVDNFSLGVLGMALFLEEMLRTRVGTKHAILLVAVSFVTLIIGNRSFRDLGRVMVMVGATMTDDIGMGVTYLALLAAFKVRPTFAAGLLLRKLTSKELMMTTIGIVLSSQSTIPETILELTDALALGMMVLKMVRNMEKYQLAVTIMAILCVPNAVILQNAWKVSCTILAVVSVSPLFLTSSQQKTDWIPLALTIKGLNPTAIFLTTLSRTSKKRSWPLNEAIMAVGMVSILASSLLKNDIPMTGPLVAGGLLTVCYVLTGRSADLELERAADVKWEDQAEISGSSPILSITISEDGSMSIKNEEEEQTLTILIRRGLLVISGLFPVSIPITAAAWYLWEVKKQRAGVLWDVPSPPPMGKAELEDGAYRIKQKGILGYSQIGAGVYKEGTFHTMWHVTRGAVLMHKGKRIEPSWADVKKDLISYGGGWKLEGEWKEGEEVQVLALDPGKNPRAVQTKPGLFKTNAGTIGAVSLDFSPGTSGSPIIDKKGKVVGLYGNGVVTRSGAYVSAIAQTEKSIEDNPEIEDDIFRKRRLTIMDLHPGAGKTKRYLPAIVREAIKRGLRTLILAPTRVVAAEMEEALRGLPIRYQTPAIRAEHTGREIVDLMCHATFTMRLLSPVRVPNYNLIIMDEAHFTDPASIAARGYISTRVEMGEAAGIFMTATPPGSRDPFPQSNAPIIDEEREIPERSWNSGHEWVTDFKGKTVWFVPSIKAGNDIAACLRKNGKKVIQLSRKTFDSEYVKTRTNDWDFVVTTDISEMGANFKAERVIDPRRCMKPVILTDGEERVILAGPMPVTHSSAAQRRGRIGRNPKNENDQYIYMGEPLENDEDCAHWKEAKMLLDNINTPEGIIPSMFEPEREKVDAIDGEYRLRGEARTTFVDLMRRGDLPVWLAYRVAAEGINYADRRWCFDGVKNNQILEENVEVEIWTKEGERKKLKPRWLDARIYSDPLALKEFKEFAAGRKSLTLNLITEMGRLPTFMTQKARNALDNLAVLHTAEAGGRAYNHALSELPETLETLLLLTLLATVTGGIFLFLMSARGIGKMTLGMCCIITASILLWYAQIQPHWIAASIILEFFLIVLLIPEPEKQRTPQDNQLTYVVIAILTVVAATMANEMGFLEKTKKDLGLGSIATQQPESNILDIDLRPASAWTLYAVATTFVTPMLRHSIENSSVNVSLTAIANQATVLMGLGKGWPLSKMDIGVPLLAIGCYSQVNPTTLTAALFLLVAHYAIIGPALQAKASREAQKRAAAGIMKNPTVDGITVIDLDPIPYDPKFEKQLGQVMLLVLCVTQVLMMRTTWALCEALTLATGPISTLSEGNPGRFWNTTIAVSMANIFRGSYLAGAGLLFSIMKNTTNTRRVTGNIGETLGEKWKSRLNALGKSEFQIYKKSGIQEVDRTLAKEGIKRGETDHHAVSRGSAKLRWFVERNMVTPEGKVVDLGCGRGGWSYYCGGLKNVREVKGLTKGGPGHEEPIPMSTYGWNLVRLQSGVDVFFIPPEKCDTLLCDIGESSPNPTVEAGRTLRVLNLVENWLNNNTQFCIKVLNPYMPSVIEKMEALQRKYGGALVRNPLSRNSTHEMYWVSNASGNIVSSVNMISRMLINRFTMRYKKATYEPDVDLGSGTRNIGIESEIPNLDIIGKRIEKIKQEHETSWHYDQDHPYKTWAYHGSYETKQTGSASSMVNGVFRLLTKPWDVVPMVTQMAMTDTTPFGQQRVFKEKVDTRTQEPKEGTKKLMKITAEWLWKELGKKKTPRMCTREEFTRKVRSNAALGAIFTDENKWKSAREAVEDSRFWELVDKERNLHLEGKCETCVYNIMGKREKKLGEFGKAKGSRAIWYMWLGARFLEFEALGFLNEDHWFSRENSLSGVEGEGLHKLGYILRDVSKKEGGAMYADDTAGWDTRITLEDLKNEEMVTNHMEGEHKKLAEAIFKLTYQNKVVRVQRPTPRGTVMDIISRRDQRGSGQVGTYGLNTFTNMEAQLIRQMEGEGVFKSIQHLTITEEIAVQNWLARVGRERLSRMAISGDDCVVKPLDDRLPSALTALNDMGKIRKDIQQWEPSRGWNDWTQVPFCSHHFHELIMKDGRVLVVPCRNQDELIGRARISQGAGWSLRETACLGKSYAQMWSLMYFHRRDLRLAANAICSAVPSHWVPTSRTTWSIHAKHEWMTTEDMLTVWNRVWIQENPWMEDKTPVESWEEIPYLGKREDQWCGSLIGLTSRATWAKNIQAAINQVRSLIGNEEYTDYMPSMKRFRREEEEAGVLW

Turning to `COc1ccc(N(CC(=O)NCCc2ccc(Cl)cc2)S(=O)(=O)c2c(C)[nH]c(=O)[nH]c2=O)cc1`, the inhibition is -3.87% (inactive).
In the case of `C=CC[C@@H](CC(=O)N[C@@H](CO)Cc1ccccc1)C(=O)NC[C@@H](OC(=O)[C@@H](CC=C)Cc1ccc(F)cc1)c1ccccc1`, the inhibition was -8.18% (inactive).
For the compound `CO/N=C(/C)CCS(=O)(=O)c1ccccc1`, the inhibition is -0.73% (inactive).
Still for that read-out and setting: under `CC(C(=O)Nc1nncs1)N1C(=O)C2C3C=CC(C3)C2C1=O` (stereo not given) stands -5.41% (inactive); under `CCN(CC(=O)NCc1cccs1)C(=O)CCC(=O)c1ccc(C)cc1`, -8.12% (inactive); under `NC(=O)C1CCN(C(=O)CN(C2CCCCC2)S(=O)(=O)c2ccc(F)cc2)CC1`, -9.49% (inactive).
In the case of `CCN(CC)S(=O)(=O)c1ccc2c(c1)N(CC(=O)N1CCC(C(N)=O)CC1)C(=O)CO2`, the inhibition is -6.21% (inactive).
With `O=S(=O)(c1ccc2ccccc2c1)N1CCN(S(=O)(=O)c2c(F)cccc2F)CC1`, the inhibition is 1.65% (inactive).
As to `COc1cc(O)c(NC(C)=O)c2nonc12`, the inhibition is 15% (inactive).
For `CCOc1cc(Cl)c(NC(C)=O)cc1OCC`, the inhibition was -5.19% (inactive).
On the same count and under the same terms, under `CC(C)(C)OC(=O)N1CCN(C(=O)c2[nH]cnc2C(=O)Nc2cccc(Cl)c2)CC1` stands -10.3% (inactive).
Take `O=CN1CCN(C(=S)NC(=O)c2ccc(Cl)cc2)CC1`: the inhibition was -3.86% (inactive).
On to `CC(C)CN1C(=O)/C(=C/c2cccs2)NC1=S`, for which the inhibition is 4.84% (inactive).
The same measure, in the same setting: under `C=CCN1C(=O)/C(=C\c2cccs2)C(C(=O)OC)=C1C` stands -4.71% (inactive).
Take `O=C1NN(c2ccc(F)cc2)C(=O)/C1=C/c1cccs1`: the inhibition is 8.53% (inactive).
`COC(=O)C1=C(C)NC(=O)/C1=C\c1cccs1`: the inhibition is 2.73% (inactive).
Same read-out and setting: next, `COc1ccc(NS(=O)(=O)c2cccc(C(=O)NCC3(N(C)C)CCCCC3)c2)cc1`: -10.1% (inactive); `COCCNC(=O)c1ccc2c(=O)n(Cc3ccco3)c(SCC(=O)Nc3ccc(OC)cc3OC)nc2c1`: -3.55% (inactive); `COc1ccccc1N1CCN(S(=O)(=O)c2ccc3nc(-c4ccccc4)[nH]c3c2)CC1`: 1.09% (inactive).
In the case of `O=c1c2c(nc3cc(-c4cccc(Cl)c4)[nH]n13)CCCC2`, the inhibition is 1.45% (inactive).
On the same count and under the same terms, next, `O=C(NN=C1CCCC1)C(=O)Nc1cccc(C(F)(F)F)c1`: -3.35% (inactive); `O=C(O)CSc1c2c(nc3cc(C(=O)Nc4cccc(C(F)(F)F)c4)ccc13)CCC2`: 2.95% (inactive).
With `O=C(CSc1nc2c(c(=O)[nH]1)CCC2)Nc1cccc(Cl)c1`, the inhibition was -8.06% (inactive).
Consider `Cc1ccc(S(=O)(=O)/N=C(\Nc2cccc(C)c2)Nc2nc(C)cc(C)n2)cc1`, for which the inhibition was -1.83% (inactive).
Regarding `N#Cc1c(Nc2ccccc2)sc(C(=O)C2CC2)c1N`, the inhibition is -8.93% (inactive).
For the compound `CCN(CC)CCNC(C(=O)Nc1ccc([N+](=O)[O-])cc1Br)c1ccccc1` (stereo not given), the inhibition is 3.24% (inactive).
For `Cc1cccc(N=Nc2cnc(N)s2)c1`, the inhibition was 0.79% (inactive).
For the compound `COc1cc(C(=O)O)ccc1Cl`, the inhibition is -1.59% (inactive).
On to `CC(Oc1ccc2c(-c3ccccc3)cc(=O)oc2c1)C(=O)NCCCn1ccnc1` (stereo not given), for which the inhibition was 2.17% (inactive).
`CCC(=O)NC1=C(Nc2ccc(N)cc2)C(=O)c2ccccc2C1=O`: the inhibition was 7.83% (inactive).
Consider `CCCC(=O)Nc1ccccc1NC(=O)CCC`, for which the inhibition is 0% (inactive).
Take `CC(C)NC1=C(Cl)C(=O)c2ccccc2C1=O`: the inhibition was -0.68% (inactive).
Same read-out and setting: next, `CCC(=O)Nc1c(C)cc(C)cc1Cl`: -1.67% (inactive); `O=C(NCCc1ccccc1)c1nc(CS(=O)(=O)c2ccc(Cl)cc2)no1`: -1.81% (inactive); `CCCCCC1CC(CC(=O)NC(=S)Nc2ccccc2Cl)C(=O)O1` (stereo not given): -4.68% (inactive).
In the case of `CN(C)S(=O)(=O)c1cccc2c1C(=O)c1ccccc1C2=O`, the inhibition was -1.92% (inactive).
Regarding `Nc1c(C(=O)O)ccc2c1C(=O)c1ccccc1C2=O`, the inhibition is 24.7% (inactive).
On the same count and under the same terms, next, `CC1(Cc2cn(CCC#N)c3ccccc23)OCCO1`: 6.35% (inactive); `C/[N+]([O-])=C\C1C(=O)CC(C)(C)CC1=O`: -2.92% (inactive).
`CC1(C)CC(=O)C(C(=O)Cc2ccccc2[N+](=O)[O-])C(=O)C1`: the inhibition is -1.48% (inactive).
Regarding `CC1(C)CC(=O)C(C(c2cccc([N+](=O)[O-])c2)C2C(=O)CC(C)(C)CC2=O)C(=O)C1`, the inhibition is 0% (inactive).
The same measure, in the same setting: under `CCOC(=O)c1cc(CC)sc1/N=C/C1C(=O)CC(C)(C)CC1=O` stands -17.9% (inactive); under `Cc1ccc2nc(SCn3nnc4ccccc4c3=O)[nH]c2c1`, -4.53% (inactive).
As to `COc1ccc(OCCCC(=O)ON=C(N)c2ccccc2Cl)cc1`, the inhibition is 1.1% (inactive).
In the case of `CN(CCc1ccccc1)C(=O)c1ccc(NC(=O)Cc2ccc(NC(=O)C3CCCN(C(=O)C4CCC4)C3)cc2)cc1` (stereo not given), the inhibition was 0% (inactive). In addition, the inhibition (measured here: pilot screen replicate inhibition) is 0.92%.
Regarding `COC(=O)c1ccc(NC(=O)CSc2nnc(COc3c(C)cccc3C)o2)cc1`, the inhibition is -9.55% (inactive).
For `CC1CC(=O)c2cc(-c3ccccc3)oc2C1` (stereo not given), the inhibition is 5.14% (inactive).
Regarding `CC1CCC(O)(C(C(=O)O)c2ccccc2)CC1` (stereo not given), the inhibition is -8.55% (inactive).
With `COc1cc(NC(=O)CSc2ccc(-c3ccccn3)nn2)cc(OC)c1`, the inhibition was 0% (inactive).
Take `O=C(NNC1CC(=O)N(c2cccc(Cl)c2)C1=O)c1cccs1` (stereo not given): the inhibition was 3.87% (inactive).
On to `O=C1CSC(=Nc2ccc(O)cc2)N1c1ccc(O)cc1`, for which the inhibition is -5.52% (inactive).
In the case of `O=C1CSC(=Nc2ccc(O)cc2)N1`, the inhibition is -4.89% (inactive).
Take `CN(C(=O)CC1C(=O)NCCN1Cc1ccccc1C(F)(F)F)C1CCOCC1` (stereo not given): the inhibition was 0.91% (inactive).
For `O=C(NCCCN1CCCC1)C1CCN(C(=O)c2cc3sccc3n2Cc2ccc(F)cc2)CC1`, the inhibition is -2.07% (inactive).
On to `CC(/C=C/c1ccco1)=N\NC(=O)COc1ccc(C)c(C)c1`, for which the inhibition is -10.9% (inactive).
Turning to `CC(=O)Nc1ccc(/C(N=Nc2ccccc2)=N/N=C(N)N)cc1`, the inhibition was 7.72% (inactive).
For `O=C(O)c1cccc(N/N=C(\N=Nc2ccccc2)c2ccccc2)c1`, the inhibition is 12.7% (inactive).
Turning to `CCCCn1c(SCC2CCCO2)nc2cc(S(N)(=O)=O)ccc21` (stereo not given), the inhibition is -11.1% (inactive).
`CC1CCN(S(=O)(=O)c2ccc(C(=O)Nc3nnc(C4CC4)o3)cc2)CC1`: the inhibition was -8.7% (inactive).
